Source: PubChem BioAssay
Unmarked numbers belong to inactive results. For some assays here: Results with a measured potency or affinity are listed apart. The source made the active and inactive calls. Unless noted, the rule behind the calls is not given here.

Columns and labels:
[1] = antimalarial activity against Dd2 strain (AID 2302;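 active = growth inhibition above 50% at the single 2 µM test dose, taken to imply half-maximal potency below 2 µM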;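 note: 0% = DMSO untreated growth and 100% = chloroquine plus artemisinin killed control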); details: P. falciparum Dd2 in RBCs, LDH growth readout, 72 h; at 2 µM; stronger effect = higher value
[2] = human hepatoma cell viability loss – ATP luminescence, cytotoxicity control for P. falciparum antimalarial project, primary screen (AID 2303;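 active = inhibition above 50%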;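 note: 0% = DMSO wells and 100% = digitonin-killed cells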); details: HepG2 viability, 24-48 h, at 10 µM, stronger effect = higher value
[3] = target: L-lactate dehydrogenase (Plasmodium falciparum (isolate CDC / Honduras)) (UniProt Q27743); assay: PfLDH activity inhibition – cell lysate, 3D7 strain, counter-screen for P. falciparum growth inhibition project (AID 2304);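 note: 0% = vehicle and 100% = reference inhibitor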; details: P. falciparum 3D7 crude extract, LDH APAD/NBT absorbance; at 2 µM; stronger effect = higher value
Chain of L-lactate dehydrogenase (Plasmodium falciparum (isolate CDC / Honduras)) (Q27743 whole entry, looked up): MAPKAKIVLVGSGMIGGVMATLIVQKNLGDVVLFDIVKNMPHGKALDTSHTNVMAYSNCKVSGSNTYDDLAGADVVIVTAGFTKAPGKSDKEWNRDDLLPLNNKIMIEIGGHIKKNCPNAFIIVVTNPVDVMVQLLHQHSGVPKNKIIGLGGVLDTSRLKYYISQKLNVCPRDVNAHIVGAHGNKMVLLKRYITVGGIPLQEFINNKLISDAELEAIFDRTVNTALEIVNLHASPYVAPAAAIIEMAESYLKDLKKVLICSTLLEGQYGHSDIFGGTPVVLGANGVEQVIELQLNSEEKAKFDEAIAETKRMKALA

[4] = inhibition of 3D7 malaria parasite growth – strain 3D7 (AID 2306);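 note: 0% = DMSO wells and 100% = chloroquine plus artemisinin control wells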; details: P. falciparum 3D7 erythrocytic growth, LDH absorbance, 72 h; at 2 µM; stronger effect = higher value
[5] = target: Calcium-dependent protein kinase 1 (Plasmodium falciparum (isolate 3D7)) (UniProt P62344); assay: PfCDPK1 kinase inhibitors, biochemical, TCAMS library (AID 1159585; cut-off not given, nearly all actives have IC50 up to about 0.98 µM;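 note: inhibitors leave more ATP so luminescence rises with inhibition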); details: recombinant PfCDPK1, Kinase-Glo ATP depletion luminescence
Chain of Calcium-dependent protein kinase 1 (Plasmodium falciparum (isolate 3D7)) (P62344 whole entry, looked up): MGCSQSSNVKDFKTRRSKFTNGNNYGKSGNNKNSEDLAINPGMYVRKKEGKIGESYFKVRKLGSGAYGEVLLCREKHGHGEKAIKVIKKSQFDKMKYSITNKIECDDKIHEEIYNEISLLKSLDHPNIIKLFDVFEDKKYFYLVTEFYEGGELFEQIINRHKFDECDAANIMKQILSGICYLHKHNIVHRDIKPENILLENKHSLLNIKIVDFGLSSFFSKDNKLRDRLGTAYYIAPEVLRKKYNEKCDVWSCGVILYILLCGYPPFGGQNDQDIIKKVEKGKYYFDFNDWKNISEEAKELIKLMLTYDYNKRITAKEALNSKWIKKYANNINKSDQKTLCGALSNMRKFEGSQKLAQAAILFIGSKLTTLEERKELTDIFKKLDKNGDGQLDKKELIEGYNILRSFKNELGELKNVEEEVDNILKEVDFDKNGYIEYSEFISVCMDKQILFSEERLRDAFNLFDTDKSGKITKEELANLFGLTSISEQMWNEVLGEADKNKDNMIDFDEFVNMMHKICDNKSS

[6] = target: Plasmodium falciparum protein kinase 6 (PK6, PF3D7_1337100) (UniProt Q8IDW1); assay: PfPK6 kinase inhibitors, biochemical, TCAMS library (AID 1159586); details: recombinant PfPK6, Kinase-Glo ATP depletion luminescence
Chain of Plasmodium falciparum protein kinase 6 (PK6, PF3D7_1337100) (Q8IDW1 1-305): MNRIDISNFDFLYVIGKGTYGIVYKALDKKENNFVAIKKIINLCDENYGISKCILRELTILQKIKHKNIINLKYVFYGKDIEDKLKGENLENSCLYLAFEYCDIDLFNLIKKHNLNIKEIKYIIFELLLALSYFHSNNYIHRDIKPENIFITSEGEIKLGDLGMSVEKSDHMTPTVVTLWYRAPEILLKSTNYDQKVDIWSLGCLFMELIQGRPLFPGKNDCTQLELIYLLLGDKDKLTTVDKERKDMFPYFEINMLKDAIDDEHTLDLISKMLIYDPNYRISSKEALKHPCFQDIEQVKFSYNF

[7] = target: Protein kinase 7 (PK7), Plasmodium falciparum 3D7 (PF3D7_0213400) (UniProt Q7YTF7); assay: inhibition of Plasmodium PK7 catalytic activity – biochemical, TCAMS antimalarial set, Kinase-Glo luminescence (AID 1159587); details: recombinant PfPK7, Kinase-Glo ATP depletion luminescence
Chain of Protein kinase 7 (PK7), Plasmodium falciparum 3D7 (PF3D7_0213400) (Q7YTF7 1-343): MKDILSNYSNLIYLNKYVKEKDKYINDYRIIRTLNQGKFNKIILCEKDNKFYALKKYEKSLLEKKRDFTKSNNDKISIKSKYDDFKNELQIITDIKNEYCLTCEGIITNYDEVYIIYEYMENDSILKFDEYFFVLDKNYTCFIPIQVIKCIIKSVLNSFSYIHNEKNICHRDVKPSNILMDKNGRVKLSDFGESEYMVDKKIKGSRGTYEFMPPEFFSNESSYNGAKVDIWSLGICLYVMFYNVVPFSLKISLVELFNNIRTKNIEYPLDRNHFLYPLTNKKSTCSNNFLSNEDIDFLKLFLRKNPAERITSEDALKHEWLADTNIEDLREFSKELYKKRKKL

[8] = target: Calcium-dependent protein kinase 4 (Plasmodium falciparum (isolate 3D7)) (UniProt Q8IBS5); assay: PfCDPK4 kinase inhibitors, biochemical, TCAMS library (AID 1159588; cut-off not given, nearly all actives have IC50 up to about 0.91 µM); details: recombinant PfCDPK4, Kinase-Glo ATP depletion luminescence
Chain of Calcium-dependent protein kinase 4 (Plasmodium falciparum (isolate 3D7)) (Q8IBS5 whole entry, looked up): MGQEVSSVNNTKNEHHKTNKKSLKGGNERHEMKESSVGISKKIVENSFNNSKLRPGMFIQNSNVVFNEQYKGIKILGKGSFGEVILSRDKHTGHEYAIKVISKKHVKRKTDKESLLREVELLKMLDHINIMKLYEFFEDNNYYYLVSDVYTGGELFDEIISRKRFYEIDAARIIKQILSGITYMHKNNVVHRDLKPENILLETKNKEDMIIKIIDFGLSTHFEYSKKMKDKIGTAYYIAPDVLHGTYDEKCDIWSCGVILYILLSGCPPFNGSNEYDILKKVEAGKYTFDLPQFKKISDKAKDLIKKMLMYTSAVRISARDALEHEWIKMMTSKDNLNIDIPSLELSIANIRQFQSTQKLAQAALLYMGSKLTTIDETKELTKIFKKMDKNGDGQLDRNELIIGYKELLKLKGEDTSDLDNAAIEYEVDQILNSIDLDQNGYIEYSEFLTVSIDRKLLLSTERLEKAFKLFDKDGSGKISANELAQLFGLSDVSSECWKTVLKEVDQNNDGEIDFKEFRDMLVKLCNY

Structure (SMILES) | growth inhibition [1] | inhibition [2] | inhibition [3] [%] | growth inhibition [4] | outcome [5] | outcome [6] | outcome [7] | outcome [8]
Cc1cccc2[nH]c(-c3ccc(-c4ccc(CN5CCN(CCO)CC5)cc4)cc3)nc12 | 97% (active) | 20% | -4 | 100% (active) | inactive | inactive | inactive | inactive
Cc1cc(N(CCO)CCCN2CCCCC2)nc(Nc2ccc(Cl)cc2)n1 | 18% | 12% | -9 | 100% (active) | inactive | inactive | inactive | inactive
CCCCCCNC(=O)c1nn(CCN2CCC(N3CCCC3)CC2)cc1-c1ccc(Cl)c(Cl)c1 | 33% | 31% | -2 | 101% (active) | inactive | inactive | inactive | inactive
Cc1noc(-c2cccs2)c1C(=O)NCCc1cccc(Cl)c1 | 95% (active) | -17% | 0 | 97% (active) | inactive | inactive | inactive | inactive
COc1ccccc1/C=C/C(=O)NCCC1CCN(CCCCCNC(=O)/C=C/c2ccc(Cl)c(Cl)c2)CC1 | 0% | 34% | -4 | 94% (active) | inactive | inactive | inactive | inactive
O=C(CN1CCC(NCc2cnc(-c3ccc(Cl)cc3)[nH]2)CC1)N1CCc2ccccc21 | 5% | 11% | -8 | 100% (active) | inactive | inactive | inactive | inactive
O=S(=O)(Nc1cccc(CCN2CCC(N3CCCCC3)CC2)c1)c1ccc(Oc2ccccc2)cc1 | 25% | 28% | 0 | 100% (active) | inactive | inactive | inactive | inactive
CCc1c(CCNCCCC(C)CCNCCc2ccc(OC)c(OC)c2CC)ccc(OC)c1OC (stereo not given) | 27% | 99% (active) | 1 | 100% (active) | inactive | inactive | inactive | inactive
CC(C)CNC(=O)c1cncc(-c2ccc(CNCCCc3ccccc3)cc2)c1 | 73% (active) | 28% | -6 | 101% (active) | inactive | inactive | inactive | inactive
N#Cc1ccc(-c2ccc(C(=O)NCC3CCN(CCN4CCC(c5ccc6c(c5OCC(N)=O)CCCC6)CC4)CC3)cc2)cc1 | 99% (active) | 56% (active) | -7 | 99% (active) | inactive | inactive | inactive | inactive
COc1ccc2nccc([C@@H](O)CN3CCC(NC(=O)C(=Cc4ccc(Cl)cc4Cl)c4ccc(-c5ccccc5)cc4)CC3)c2c1 | 98% (active) | 1% | -2 | 100% (active) | inactive | inactive | inactive | inactive
Cc1c(CNCCCNc2nc3ccncc3[nH]2)sc(Br)c1Br | 1% | -10% | 3 | 87% (active) | inactive | inactive | inactive | inactive
Cc1ccc(Cn2c(N3CCC(C(=O)NCc4ccccn4)CC3)nc3ccccc32)cc1 | 99% (active) | -8% | 8 | 100% (active) | inactive | inactive | inactive | inactive
N#Cc1cccc(C(=O)Nc2ccc(-c3cccc(CN4CCCC4)c3)cc2)c1 | 79% (active) | 15% | 2 | 101% (active) | inactive | inactive | inactive | inactive
N#Cc1cccc(C(=O)Nc2cccc(-c3ccc(C(=O)NCCCN4CCOCC4)cc3)c2)c1 | 21% | 21% | -8 | 96% (active) | inactive | inactive | inactive | inactive
Nc1ccc(-c2nc3ccc(Oc4ccc5nc(-c6ccc(N)cc6)[nH]c5c4)cc3[nH]2)cc1 | 99% (active) | 18% | 7 | 100% (active) | inactive | inactive | inactive | inactive
CC1(C)N=C(N)N=C(N)N1c1ccc(Cl)c(Cl)c1 | 56% (active) | 67% (active) | 0 | 95% (active) | inactive | inactive | inactive | inactive
O=C(c1cc(-c2cccs2)[nH]n1)N1CCN(S(=O)(=O)c2ccc(Cl)s2)CC1 | 80% (active) | 20% | 1 | 84% (active) | inactive | inactive | inactive | inactive
NC(N)=Nc1nc(-c2cc(NC(=O)C(F)(F)F)cc([N+](=O)[O-])c2)cs1 | 51% (active) | 7% | 5 | 98% (active) | inactive | inactive | inactive | inactive
Cc1cc(OCc2ccccc2)c(OCc2ccccc2)cc1C(O)CN(C)Cc1ccccc1 (stereo not given) | 87% (active) | 14% | -2 | 96% (active) | inactive | inactive | inactive | inactive

Structure (SMILES) | growth inhibition [1] | inhibition [2] | inhibition [3] [%] | growth inhibition [4] | outcome [5] | outcome [6] | outcome [7] | outcome [8]
O=C(Nc1cccc(-c2cccc(-c3nc4ccccc4[nH]3)c2)c1)Nc1ccc(Cl)c(Cl)c1 | 98% (active) | 78% (active) | -3 | 101% (active) | inactive | inactive | inactive | inactive
CC(CN1CCN(C)CC1)C(=O)Nc1ccc(-c2ccc(-c3nc4ccc(F)cc4[nH]3)cc2)cc1 (stereo not given) | 87% (active) | 19% | -5 | 101% (active) | inactive | inactive | inactive | inactive
C/C(=C\C(=O)NC1CC1)c1ccccc1OCc1ccccc1 | 1% | 3% | -1 | 90% (active) | inactive | inactive | inactive | inactive
O=c1cc(NCCCCNCc2cccc(Br)c2)[nH]c2ccccc12 | 19% | -1% | 0 | 98% (active) | inactive | inactive | inactive | inactive
COc1ccc(CN(C)CCCOc2ccc(NC(=O)c3cccc4c(=O)c5cccc(C)c5[nH]c34)cc2)cc1OC | 62% (active) | 3% | 1 | 96% (active) | inactive | inactive | inactive | inactive
CC[C@]1(C)C[C@@H](NC(=O)NC(=O)c2ccc(OC)cc2)[C@]2(C)[C@H](C)CC[C@]3(CCC(=O)[C@H]32)[C@@H](C)[C@@H]1OC(=O)NC(=O)c1ccc(OC)cc1 | 98% (active) | 10% | -5 | 100% (active) | inactive | inactive | inactive | inactive
CCCC(CNCc1cccc(OC(F)(F)C(F)F)c1)CNc1cc(=O)c2ccccc2[nH]1 (stereo not given) | 94% (active) | -1% | 1 | 101% (active) | inactive | inactive | inactive | inactive
Oc1ccccc1CN1CCN(C(c2ccccc2)c2ccccc2)CC1 | 90% (active) | -4% | -1 | 98% (active) | inactive | inactive | inactive | inactive
Cc1[nH]c(C)c(C(F)(F)F)c(=O)c1-c1ccc(Oc2ccc(OC(F)(F)F)cc2)cc1 | 96% (active) | 0% | -6 | 97% (active) | inactive | inactive | inactive | inactive
O=C(NC1CCN(c2ccnc3ccccc23)C1)c1ccc(OC(F)(F)F)cc1 (stereo not given) | 68% (active) | 35% | -4 | 89% (active) | inactive | inactive | inactive | inactive
CC(=O)Nc1ncc(C(=O)Nc2cccc(-c3cccc(-c4nc5ccccc5[nH]4)c3)c2)s1 | 38% | 16% | 0 | 92% (active) | inactive | inactive | inactive | inactive
COc1ccc(CN2CCC(NCc3cccc([N+](=O)[O-])c3)CC2)cc1 | 3% | 6% | 2 | 92% (active) | inactive | inactive | inactive | inactive
CN(C)C(CNC(=O)c1cc(-c2ccncc2)c(-c2ccc(NC(=O)Nc3cccc(Cl)c3)cc2)o1)c1ccccc1 (stereo not given) | 100% (active) | 12% | -1 | 101% (active) | inactive | inactive | inactive | inactive
CCN1CCN(c2cc(C)c3cc(NC(=O)C=Cc4cccc(OC)c4OC)ccc3n2)CC1 | 38% | 18% | -3 | 99% (active) | inactive | inactive | inactive | inactive
Cc1cc2nc(-c3ccc(/C=C/C(=O)NCCCc4ccccc4)cc3)[nH]c2cc1C | 13% | 15% | -4 | 96% (active) | inactive | inactive | inactive | inactive
Cc1ccccc1N1CCN(c2ccc(C(=O)Nc3ccccc3)cn2)CC1 | 69% (active) | 44% | -5 | 95% (active) | inactive | inactive | inactive | inactive
CCCCNC(=O)[C@@H](NC(=O)c1ccc(O)c(-c2ccc(Cl)c(Cl)c2)c1)C(C)C | 98% (active) | -4% | 2 | 97% (active) | inactive | inactive | inactive | inactive
CC(C)(C)c1ccc(N2C(N)=NC(N)=NC2(C)C)cc1Cl | 3% | 51% (active) | -5 | 94% (active) | inactive | inactive | inactive | inactive
CS(=O)(=O)NCCCNCc1cccc(-c2csc(-c3nc4ccccc4[nH]3)c2)c1 | 9% | 23% | 8 | 95% (active) | inactive | inactive | inactive | inactive
CCCCCCN1CCCN(Cc2ccc(C(=O)Nc3ccc(F)c(F)c3)cc2)CC1 | 48% | 50% (active) | -8 | 84% (active) | inactive | inactive | inactive | inactive
